In PubChem BioAssay (EPA / NIEHS) one finds outcome and AC50 data, which are given here for four compounds.

Assay [1] has as its target Transcription factor E2F1 (Homo sapiens) (UniProt Q01094). Nature of the assay: ATG_E2F_CIS: Attagene CIS-FACTORIAL HepG2 Assay for human E2F Transcription Factor 1 (AID 2282935). The note with it: HepG2 Attagene cis-reporter, E2F reporter RNA transcripts; actives raise or lower the signal. The method in brief: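 Transient MRTU transfection of HepG2; 24 h compound exposure; RNA → oligo(dT) RT → PCR → FAM label → HpaI cut → CE fluorescence. Gain/loss of signal fit against DMSO.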

Assay [2] can be described thus: ATG_E_Box_CIS: Attagene CIS-FACTORIAL HepG2 Assay for human Enhancer Box (E-box) (AID 2282936). The settings on record: HepG2 E-box cis-reporter transcription, actives raise or lower the signal. The method in brief: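 Transiently transfected HepG2, endogenous TF-driven reporters, 24 h dosing. Readout: RT-PCR plus capillary electrophoresis of fluorescent reporter fragments. Gain or loss of signal fitted bidirectionally against DMSO baseline.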

A short description of assay [3]: ATG_M_61_CIS: Attagene CIS-FACTORIAL HepG2 Assay for M61 Transcription Factor (Internal Marker) (AID 2282937). The note with it: HepG2 Attagene CIS-FACTORIAL M61 internal marker reporter; actives raise or lower the signal. Summed up:
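Human liver HepG2, transient MRTU transfection (cis promoter elements), 24 h compound. Total RNA → oligo(dT) RT → PCR → FAM label → HpaI → CE. Internal background marker; bidirectional fitting, DMSO = baseline.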

A short description of assay [4]: ATG_EGR_CIS: Attagene CIS-FACTORIAL HepG2 Assay for human Early Growth Response 1 (EGR1) (AID 2282938). The settings on record: HepG2 Attagene CIS-FACTORIAL EGR reporter mRNA; actives raise or lower the signal. Summed up:
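Transient transfection of human HepG2 with multiple cis-regulated reporter units, chemical exposure 24 h, total RNA isolated. Reverse transcription, PCR, fluorescent labelling and capillary electrophoresis quantify reporter transcripts; activity fitted bidirectionally against DMSO.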

A short description of assay [5]: ATG_M_19_CIS: Attagene CIS-FACTORIAL HepG2 Assay for M19 Transcription Factor (Internal Marker) (AID 2282939). The note with it: HepG2 Attagene CIS-FACTORIAL M19 internal marker reporter; actives raise or lower the signal. Summed up: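 HepG2, MRTU transient transfection, 24 h dosing. Total RNA → RT-PCR → 6-FAM primer extension → HpaI digest → CE fluorescence. Bidirectional curve fit, DMSO negative control.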

The nature of assay [6]: ATG_ERE_CIS: Attagene CIS-FACTORIAL HepG2 Assay for Estrogen Response Element (ERE) (AID 2282940). The note with it: HepG2 ERE cis-reporter, Attagene RNA transcript; actives raise or lower the signal. Summed up:
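After a 24 h chemical treatment, RNA from reporter-transfected HepG2 cells is reverse-transcribed, PCR-amplified and fluorescently labelled. Fragments separated by capillary electrophoresis give reporter signal; DMSO serves as negative control.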

A short description of assay [7]: ATG_Ets_CIS: Attagene CIS-FACTORIAL HepG2 Assay for human Erythroblast Transformation Specific (ETS) (AID 2282941). The settings on record: HepG2 ETS cis-reporter transcription, actives raise or lower the signal. Summed up: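 RT-PCR/capillary electrophoresis fluorescence read-out of reporter mRNA; HepG2 transient multi-reporter transfection; 24 h compound exposure; gain or loss of signal fitted bidirectionally relative to DMSO.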

Assay [8] deals with Hepatocyte nuclear factor 3-beta (Homo sapiens) (UniProt Q9Y261). Nature of the assay: ATG_FoxA2_CIS: Attagene CIS-FACTORIAL HepG2 Assay for human Forkhead box A2 (FOXA2) (AID 2282942). The settings on record: HepG2 cis-reporter transcription factor activity, 24 h; actives raise or lower the signal. The method in brief:
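Transient MRTU transfection of HepG2 liver cells; 24 h treatment; total RNA → oligo(dT) RT → PCR → FAM primer extension → HpaI cut → CE. Bidirectional fit vs DMSO.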

Assay [9] in a line: ATG_FoxO_CIS: Attagene CIS-FACTORIAL HepG2 Assay for human Forkhead box O (FoxO) (AID 2282943). The note with it: HepG2 Attagene cis-reporter, FoxO element, mRNA; actives raise or lower the signal. Summed up:
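HepG2 cells transiently transfected with cis-element-driven reporter units report endogenous FoxO activity. After 24 h chemical exposure, reporter mRNA quantified by RT-PCR, fluorescent labeling, HpaI digestion and capillary electrophoresis; bidirectional fit versus DMSO.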

Assay [10] in a line: ATG_GATA_CIS: Attagene CIS-FACTORIAL HepG2 Assay for human GATA Binding Protein (AID 2282944). The note with it: HepG2 GATA cis-element reporter, Attagene multiplex mRNA; actives raise or lower the signal. Summed up: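 Cells: HepG2, transiently transfected with cis-regulated reporter transcription units. Exposure: 24 h. Detection: RT-PCR plus capillary electrophoresis of FAM-labeled fragments. Analysis: bidirectional, DMSO as baseline.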

The nature of assay [11]: ATG_GLI_CIS: Attagene CIS-FACTORIAL HepG2 Assay for human Zinc Finger Protein GLI1 (AID 2282945). The note with it: HepG2, Attagene cis-factorial reporter mRNA, GLI element; actives raise or lower the signal. Summed up: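 Transiently transfected HepG2 cells report endogenous transcription factor activity via cis-element-driven reporter units. After 24 h compound exposure, reporter mRNA was measured by RT-PCR with capillary electrophoresis; bidirectional fitting against DMSO baseline.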

Assay [12] addresses Bile acid receptor (Homo sapiens) (UniProt Q96RI1). Nature of the assay: ATG_IR1_CIS: Attagene CIS-FACTORIAL HepG2 Assay for human Nuclear Receptor Subfamily 1 Group H Member 4 (NR1H4), IR1 submotif (AID 2282946). The note with it: IR1 reporter transcription, actives raise or lower the signal. Summed up: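 Fluorescence of capillary-separated, HpaI-digested RT-PCR reporter products gave IR1-element mRNA induction in HepG2 cells 24 h after dosing. Endogenous transcription factors drove the cis-regulated reporters; activity was fitted bidirectionally against DMSO.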

Assay [13] in a line: ATG_GRE_CIS: Attagene CIS-FACTORIAL HepG2 Assay for human Glucocorticoid Response Elements (GRE) (AID 2282947). The settings on record: HepG2 GRE cis-reporter, Attagene multiplex mRNA; actives raise or lower the signal. The method in brief:
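Read-out: fluorescent reporter-transcript fragments separated by capillary electrophoresis after RT-PCR. Transiently transfected HepG2 cells carrying cis-element-driven reporter units were dosed for 24 h; gain or loss of signal fitted against DMSO control.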

A short description of assay [14]: ATG_ISRE_CIS: Attagene CIS-FACTORIAL HepG2 Assay for human Interferon Regulatory Factor 1 (IRF1) binding to an Interferon-Stimulated Response Element (ISRE) (AID 2282948). The settings on record: HepG2 ISRE cis-reporter (Attagene), mRNA transcription readout; actives raise or lower the signal. Summed up:
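Read-out: fluorescent RT-PCR products resolved by capillary electrophoresis, reporting endogenous transcription factor activity via ISRE-driven reporter mRNA in transfected HepG2 cells dosed for 24 h; gain or loss fitted relative to DMSO.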

The nature of assay [15]: ATG_M_06_CIS: Attagene CIS-FACTORIAL HepG2 Assay for M06 Transcription Factor (Internal Marker) (AID 2282950). The note with it: HepG2 Attagene CIS-FACTORIAL M06 internal marker reporter; actives raise or lower the signal. Summed up:
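Measured 24 h post-dosing in transiently transfected HepG2 cells, this internal-marker endpoint reports reporter mRNA via RT-PCR with fluorescent primer extension and capillary electrophoresis. DMSO served as negative control and baseline for bidirectional fitting.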

Assay [16] concerns the target Hypoxia-inducible factor 1-alpha (Homo sapiens) (UniProt Q16665). The assay is described as follows: ATG_HIF1a_CIS: Attagene CIS-FACTORIAL HepG2 Assay for human Hypoxia Inducible Factor 1 (HIF1A) (AID 2282951). The note with it: HepG2 Attagene cis-factorial HIF1a reporter transcription; actives raise or lower the signal. The method in brief: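 Transient MRTU transfection of human HepG2 liver cells, 24 h compound treatment, then total RNA isolation, oligo(dT) reverse transcription, PCR amplification, fluorescent labelling and capillary electrophoresis of reporter fragments. Gain or loss relative to DMSO.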

Assay [17] concerns the target Hepatocyte nuclear factor 6 (Homo sapiens) (UniProt Q9UBC0). The assay is described as follows: ATG_HNF6_CIS: Attagene CIS-FACTORIAL HepG2 Assay for human Hepatocyte Nuclear Factor 6 (HNF6) (AID 2282952). The note with it: HepG2 Attagene cis-factorial HNF6 reporter transcription; actives raise or lower the signal. Summed up:
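Readout: fluorescent reporter-transcript fragments resolved by capillary electrophoresis after RT-PCR, reflecting endogenous factor activity in transfected HepG2. Exposure 24 h. Gain or loss of signal fitted bidirectionally against DMSO.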

Assay [18] is described as follows: ATG_MRE_CIS: Attagene CIS-FACTORIAL HepG2 Assay for human Metal Responsive Element (MRE) (AID 2282954). The settings on record: HepG2 MRE cis-reporter transcription, Attagene multiplex; actives raise or lower the signal. The method in brief: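 RT-PCR/capillary electrophoresis readout of reporter mRNA, 24 h post-dosing, in HepG2 cells transfected with multiplexed cis-regulated reporter constructs. Gain or loss of signal fitted bidirectionally against DMSO baseline.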

Assay [19] is described as follows: ATG_M_32_CIS: Attagene CIS-FACTORIAL HepG2 Assay for M32 Transcription Factor (Internal Marker) (AID 2282949).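 Also: background control marker of the multiplexed CIS panel rather than a real target.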 The note with it: HepG2 Attagene cis-factorial M32 reporter, mRNA; actives raise or lower the signal. The method in brief: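 Using DMSO as baseline, bidirectional curve fits were applied to reporter mRNA signals. These came from transiently transfected HepG2 cells exposed for 24 h, with RNA analysed by RT-PCR, FAM primer extension, HpaI digestion and CE.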

Assay [20] concerns the target Heat shock factor protein 1 (Homo sapiens) (UniProt Q00613). Nature of the assay: ATG_HSE_CIS: Attagene CIS-FACTORIAL HepG2 Assay for human Heat Shock Transcription Factor 1 (HSE) (AID 2282953). The settings on record: HepG2 HSE cis-reporter, Attagene RNA transcription; actives raise or lower the signal. The method in brief:
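Reporter mRNA induction in HepG2 is measured 24 h after dosing, using transiently transfected multiplexed cis-regulated reporter units. Signal comes from capillary electrophoresis of labelled RT-PCR products, with DMSO as negative control.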

The structures appear in SMILES notation. Calls of active or inactive are those of the source. The calls were made as follows: active = hit-call score of the fitted dose curve at least 0.9, where 1 is the maximum; inactive = score below 0.9.

Hepatocyte nuclear factor 6 (Homo sapiens), sequence (Q9UBC0 whole entry, looked up, the tested form may be a part): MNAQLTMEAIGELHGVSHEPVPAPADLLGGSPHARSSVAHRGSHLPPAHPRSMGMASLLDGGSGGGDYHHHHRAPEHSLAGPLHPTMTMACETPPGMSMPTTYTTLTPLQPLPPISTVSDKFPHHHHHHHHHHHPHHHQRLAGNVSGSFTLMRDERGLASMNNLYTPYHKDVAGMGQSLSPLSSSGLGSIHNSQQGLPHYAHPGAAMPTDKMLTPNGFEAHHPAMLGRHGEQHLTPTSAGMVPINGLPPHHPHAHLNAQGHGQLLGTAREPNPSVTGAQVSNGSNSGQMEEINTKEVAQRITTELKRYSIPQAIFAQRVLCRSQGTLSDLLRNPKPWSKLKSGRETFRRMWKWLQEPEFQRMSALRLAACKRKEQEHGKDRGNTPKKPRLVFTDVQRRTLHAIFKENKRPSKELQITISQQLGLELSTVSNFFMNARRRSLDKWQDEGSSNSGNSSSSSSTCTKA
Hepatocyte nuclear factor 3-beta (Homo sapiens), sequence (Q9Y261 whole entry, looked up): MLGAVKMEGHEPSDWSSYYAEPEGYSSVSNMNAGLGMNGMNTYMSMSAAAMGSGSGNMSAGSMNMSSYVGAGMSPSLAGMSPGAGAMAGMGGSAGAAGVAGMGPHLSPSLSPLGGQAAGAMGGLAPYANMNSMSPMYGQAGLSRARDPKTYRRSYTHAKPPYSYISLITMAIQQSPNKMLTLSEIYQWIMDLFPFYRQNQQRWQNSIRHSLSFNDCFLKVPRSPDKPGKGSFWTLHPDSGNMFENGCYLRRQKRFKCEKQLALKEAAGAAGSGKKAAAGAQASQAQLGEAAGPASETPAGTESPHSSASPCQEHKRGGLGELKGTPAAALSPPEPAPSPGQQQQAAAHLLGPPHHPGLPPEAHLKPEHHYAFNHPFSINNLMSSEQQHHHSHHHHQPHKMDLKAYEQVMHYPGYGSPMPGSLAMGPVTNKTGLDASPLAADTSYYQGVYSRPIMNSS
Transcription factor E2F1 (Homo sapiens), sequence (Q01094 whole entry, looked up): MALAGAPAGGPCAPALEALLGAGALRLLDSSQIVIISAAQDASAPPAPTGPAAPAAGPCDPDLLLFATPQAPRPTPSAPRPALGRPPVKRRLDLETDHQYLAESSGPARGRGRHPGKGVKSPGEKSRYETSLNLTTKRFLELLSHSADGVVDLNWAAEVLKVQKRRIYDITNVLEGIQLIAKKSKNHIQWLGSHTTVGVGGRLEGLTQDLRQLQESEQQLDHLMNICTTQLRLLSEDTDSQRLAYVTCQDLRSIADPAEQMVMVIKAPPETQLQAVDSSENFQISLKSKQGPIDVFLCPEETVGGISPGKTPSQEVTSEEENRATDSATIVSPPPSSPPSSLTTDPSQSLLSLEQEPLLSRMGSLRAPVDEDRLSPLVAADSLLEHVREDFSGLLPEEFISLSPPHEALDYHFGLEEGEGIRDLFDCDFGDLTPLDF
Bile acid receptor (Homo sapiens), sequence (Q96RI1 whole entry, looked up): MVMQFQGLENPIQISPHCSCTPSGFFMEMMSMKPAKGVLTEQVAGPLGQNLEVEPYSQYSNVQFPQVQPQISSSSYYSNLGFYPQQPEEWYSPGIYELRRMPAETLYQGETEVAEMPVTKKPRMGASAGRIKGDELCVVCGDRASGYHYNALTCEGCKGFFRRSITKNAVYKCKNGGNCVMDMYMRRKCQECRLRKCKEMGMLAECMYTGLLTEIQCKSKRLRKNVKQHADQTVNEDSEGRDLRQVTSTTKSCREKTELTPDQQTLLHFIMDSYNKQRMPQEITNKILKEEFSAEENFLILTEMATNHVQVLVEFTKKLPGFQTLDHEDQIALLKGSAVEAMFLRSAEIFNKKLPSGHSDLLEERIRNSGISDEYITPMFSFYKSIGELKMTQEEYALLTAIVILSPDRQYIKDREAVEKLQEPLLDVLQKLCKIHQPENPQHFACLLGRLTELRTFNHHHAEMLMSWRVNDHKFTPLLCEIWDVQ
Hypoxia-inducible factor 1-alpha (Homo sapiens), sequence (Q16665 whole entry, looked up, the tested form may be a part): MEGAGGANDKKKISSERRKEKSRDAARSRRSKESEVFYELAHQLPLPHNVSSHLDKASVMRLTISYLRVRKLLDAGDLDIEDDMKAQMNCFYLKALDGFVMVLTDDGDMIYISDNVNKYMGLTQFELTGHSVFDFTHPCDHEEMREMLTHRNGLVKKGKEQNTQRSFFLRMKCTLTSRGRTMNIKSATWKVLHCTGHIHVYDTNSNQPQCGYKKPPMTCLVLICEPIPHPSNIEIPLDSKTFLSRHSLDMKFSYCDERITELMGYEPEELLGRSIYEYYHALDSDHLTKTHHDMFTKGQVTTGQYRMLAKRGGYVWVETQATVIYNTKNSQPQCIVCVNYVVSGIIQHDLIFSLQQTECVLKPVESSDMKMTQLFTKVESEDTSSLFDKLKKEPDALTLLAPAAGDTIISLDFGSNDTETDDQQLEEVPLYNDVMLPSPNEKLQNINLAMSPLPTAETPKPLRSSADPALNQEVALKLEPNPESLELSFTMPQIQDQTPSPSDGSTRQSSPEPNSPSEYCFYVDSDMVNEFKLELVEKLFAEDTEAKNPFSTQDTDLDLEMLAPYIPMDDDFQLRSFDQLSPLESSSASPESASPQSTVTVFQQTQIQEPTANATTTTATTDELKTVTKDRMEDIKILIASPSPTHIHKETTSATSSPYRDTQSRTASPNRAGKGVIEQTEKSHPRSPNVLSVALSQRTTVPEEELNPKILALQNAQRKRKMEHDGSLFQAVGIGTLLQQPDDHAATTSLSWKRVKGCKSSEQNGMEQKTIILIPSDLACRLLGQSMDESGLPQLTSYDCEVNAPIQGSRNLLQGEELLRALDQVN
Heat shock factor protein 1 (Homo sapiens), sequence (Q00613 whole entry, looked up): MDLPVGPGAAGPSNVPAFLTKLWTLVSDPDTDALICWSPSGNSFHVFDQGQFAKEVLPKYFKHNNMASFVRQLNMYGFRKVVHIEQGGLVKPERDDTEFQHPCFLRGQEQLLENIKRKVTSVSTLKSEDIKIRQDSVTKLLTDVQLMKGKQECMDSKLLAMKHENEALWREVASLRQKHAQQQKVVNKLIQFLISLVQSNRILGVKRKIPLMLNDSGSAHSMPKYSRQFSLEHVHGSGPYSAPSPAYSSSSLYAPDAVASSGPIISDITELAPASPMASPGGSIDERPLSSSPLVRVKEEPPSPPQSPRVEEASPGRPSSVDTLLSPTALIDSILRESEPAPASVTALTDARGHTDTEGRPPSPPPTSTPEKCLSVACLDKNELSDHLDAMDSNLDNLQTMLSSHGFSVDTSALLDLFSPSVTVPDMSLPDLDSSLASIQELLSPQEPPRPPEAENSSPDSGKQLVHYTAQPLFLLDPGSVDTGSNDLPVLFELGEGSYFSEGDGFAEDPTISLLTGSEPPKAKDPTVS

`C/C=C/C=C/CCCCCCCO`: the compound was called inactive in assay [1], in assay [2], in assay [3], in [5], in assay [6] and in [7]. Besides, the compound was called inactive in assay [8], in assay [9], in assay [10], in assay [13], in assay [14] and in [15]. Besides, the outcome in [16] and in assay [17] was inactive. Moreover, the concentration at half-maximal activity (AC50) (as a rule, the concentration giving half of the maximal activity seen) in assay [4] is 100 µM (active); in assay [11], 168 µM (active); in assay [12], 172 µM (active); in assay [18], 121 µM (active).

On to `CCCCCCCCCCCCCCCCCCOS(=O)(=O)O`, for which the call in assay [1], in assay [2], in assay [4], in assay [7], in assay [9] and in assay [10] was inactive. The call in assay [11], in assay [13] and in assay [16] was inactive. Further, the concentration at half-maximal activity (AC50) is 54.7 µM (active) in assay [3]; 52.5 µM (active) in [5]; 26.8 µM (active) in [6]; 56.7 µM (active) in [8]; 33.4 µM (active) in [12]; 53 µM (active) in [19]. Further, the AC50 is 54.7 µM (active) in assay [15], 19.5 µM (active) in assay [17], 54 µM (active) in [20] and 23.2 µM (active) in [18].

Regarding `C=CC(=O)NC(C)(C)C`, the result in [1], in [2], in assay [3], in assay [4], in assay [5] and in [6] was inactive. Also, the outcome in assay [7], in assay [8], in assay [9], in [10], in [11] and in assay [13] was inactive. Moreover, the compound was called inactive in assay [19], in assay [15], in [16], in assay [17] and in assay [18]. The AC50 in assay [12] is 27.5 µM (active).

As to `CCCCC1C(=O)N(c2ccccc2)N(c2ccccc2)C1=O`, the outcome in assay [1], in assay [2], in assay [3], in assay [4], in [5] and in assay [6] was inactive. Moreover, the outcome in [7], in assay [8], in assay [9], in assay [10], in assay [11] and in [12] was inactive. The compound was classed as inactive in assay [13], in assay [14], in assay [19], in assay [15], in [16] and in [17]. Besides, the compound was classed as inactive in assay [20] and in assay [18].
